Source: PubChem BioAssay (NCI)
Values joined by “and” are separate entries in the source; they are usually repeats but may differ in a detail not shown here. Equal values may be shown once. This is part of a sample that, as a whole, favours compounds with a hit. Of some 83,000 tested, about 20% had one in any assay.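 Assay: single dose, 48 h. Readout: percent growth (0 = no net growth; negative = cell death). Active: <10.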 Active and inactive are the calls of the source.

Legend:
Experiment in all cases: NCI-60 one-dose screen, 48 h (100 = growth as untreated, 0 = no growth, -100 = all killed)
Conditions in all cases: 10 µM unless noted
NCI-H23 lung = system: NCI-H23 lung
NCI-H226 lung = system: NCI-H226 lung
NCI-H322M lung = system: NCI-H322M lung
HOP-62 NSCLC = system: HOP-62 NSCLC
NCI-H460 lung = system: NCI-H460 lung
HOP-92 NSCLC = system: HOP-92 NSCLC
NCI-H522 lung = system: NCI-H522 lung
A549/ATCC NSCLC = system: A549/ATCC NSCLC
786-0 renal = system: 786-0 renal
DU-145 prostate = system: DU-145 prostate
K-562 leukemia = system: K-562 leukemia
MALME-3M melanoma = system: MALME-3M melanoma
MDA-MB-231 breast = system: MDA-MB-231 breast
RXF 393 renal = system: RXF 393 renal
SF-268 CNS = system: SF-268 CNS
SF-295 CNS = system: SF-295 CNS
SF-539 CNS = system: SF-539 CNS
UACC-257 melanoma = system: UACC-257 melanoma
M14 melanoma = system: M14 melanoma
COLO 205 colon = system: COLO 205 colon

Measured: growth

Nc1ccc(Cl)c(S(=O)(=O)O)c1
inactive: NCI-H23 lung 97% | NCI-H226 lung 97.1% | NCI-H322M lung 89.2% | HOP-62 NSCLC 100% | NCI-H460 lung 105% | HOP-92 NSCLC 106% | NCI-H522 lung 99.1% | A549/ATCC NSCLC 106% | 786-0 renal 104% | DU-145 prostate 105% | K-562 leukemia 104% | MALME-3M melanoma 112% | MDA-MB-231 breast 111% | RXF 393 renal 95.1% | SF-268 CNS 102% | SF-295 CNS 112% | SF-539 CNS 94.3% | UACC-257 melanoma 98.8% | M14 melanoma 98.9%

CCCCC/C(C)=N\NC(N)=S
inactive: NCI-H23 lung 89.5% | NCI-H226 lung 86% | NCI-H322M lung 90.4% | HOP-62 NSCLC 89.8% | NCI-H460 lung 94.8% | HOP-92 NSCLC 93.2% | NCI-H522 lung 89.3% | A549/ATCC NSCLC 78.4% | 786-0 renal 101% | DU-145 prostate 85.2% | K-562 leukemia 58.7% | MALME-3M melanoma 83.7% | MDA-MB-231 breast 85.9% | RXF 393 renal 85.7% | SF-268 CNS 88.2% | SF-295 CNS 83.4% | SF-539 CNS 103% | UACC-257 melanoma 60% | M14 melanoma 74.5%

O=C(Nc1ccccc1)OCC(CN1CCCCC1)OC(=O)Nc1ccccc1 (stereo not drawn)
inactive: NCI-H23 lung 78.4% and 103% | NCI-H226 lung 96.6% and 89.9% | NCI-H322M lung 81% and 92.2% | HOP-62 NSCLC 83.6% and 110% | NCI-H460 lung 106% and 105% | HOP-92 NSCLC 76.4% | NCI-H522 lung 103% | A549/ATCC NSCLC 94.1% and 94.4% | 786-0 renal 64% and 101% | DU-145 prostate 107% | K-562 leukemia 89% | MALME-3M melanoma 90.8% and 109% | MDA-MB-231 breast 30.7% and 79.2% | RXF 393 renal 60% and 86.8% | SF-268 CNS 79.2% and 94.7% | SF-295 CNS 96.5% and 97.9% | SF-539 CNS 87.5% and 96.2% | UACC-257 melanoma 93.7% and 93.2%

CC1CCC(=O)N1c1ccc(N)cc1 (stereo not drawn)
inactive: NCI-H23 lung 103% | NCI-H226 lung 100% | NCI-H322M lung 96.4% | HOP-62 NSCLC 86.3% | NCI-H460 lung 106% | HOP-92 NSCLC 107% | A549/ATCC NSCLC 89.1% | 786-0 renal 106% | DU-145 prostate 105% | K-562 leukemia 99.9% | MALME-3M melanoma 105% | MDA-MB-231 breast 101% | RXF 393 renal 112% | SF-268 CNS 103% | SF-295 CNS 102% | SF-539 CNS 99.8% | UACC-257 melanoma 88.7% | M14 melanoma 104%

Nc1ccccc1SC(CC(=O)c1ccccc1)c1cccc([N+](=O)[O-])c1 (stereo not drawn)
inactive: NCI-H23 lung 87.1% and 90.4% | NCI-H322M lung 113% and 96.1% | HOP-62 NSCLC 95.3% and 95.4% | NCI-H460 lung 105% and 100% | HOP-92 NSCLC 95.9% | NCI-H522 lung 84.4% and 73.3% | A549/ATCC NSCLC 95.1% and 78.7% | 786-0 renal 113% and 91.8% | DU-145 prostate 113% and 85.5% | MALME-3M melanoma 123% and 86.7% | MDA-MB-231 breast 86.4% and 99.6% | RXF 393 renal 104% and 94.7% | SF-268 CNS 101% and 83.9% | SF-295 CNS 83.1% and 92.3% | SF-539 CNS 99.6% and 105% | UACC-257 melanoma 95% and 87.7% | M14 melanoma 114% and 89.9%
61% (inactive) and 7.1% (active): K-562 leukemia

CC(C)(C)OC(=O)CC1(O)CCCCC1
inactive: NCI-H23 lung 101% | NCI-H226 lung 93.7% | NCI-H322M lung 111% | HOP-62 NSCLC 114% | NCI-H460 lung 103% | HOP-92 NSCLC 86.1% | A549/ATCC NSCLC 109% | 786-0 renal 101% | COLO 205 colon 109% | DU-145 prostate 112% | K-562 leukemia 114% | MALME-3M melanoma 117% | MDA-MB-231 breast 95.8% | RXF 393 renal 108% | SF-268 CNS 104% | SF-295 CNS 100% | SF-539 CNS 108% | UACC-257 melanoma 109% | M14 melanoma 108%

O=C1C2=C(Nc3cc(Cl)ccc3N2)OC1c1c[nH]c2ccc(COc3ccccc3)cc12 (stereo not drawn)
active: NCI-H226 lung 2.7% | HOP-62 NSCLC -14.7%
inactive: NCI-H23 lung 59.3% | NCI-H322M lung 64.7% | NCI-H460 lung 59.7% | HOP-92 NSCLC 42.3% | A549/ATCC NSCLC 74.2% | 786-0 renal 38.8% | COLO 205 colon 111% | DU-145 prostate 73.7% | K-562 leukemia 79.7% | MALME-3M melanoma 74% | MDA-MB-231 breast 59.5% | RXF 393 renal 43.9% | SF-268 CNS 30.4% | SF-295 CNS 33.5% | SF-539 CNS 53.8% | UACC-257 melanoma 80.3% | M14 melanoma 94.2%

C/C(=C\c1ccccc1)C(O)C(=O)c1nc2ccc([N+](=O)[O-])cc2[nH]c1=O (stereo not drawn)
inactive: NCI-H23 lung 104% | NCI-H226 lung 88% | NCI-H322M lung 90.3% | HOP-62 NSCLC 81.4% | NCI-H460 lung 94.7% | HOP-92 NSCLC 78.9% | A549/ATCC NSCLC 85.7% | 786-0 renal 101% | DU-145 prostate 105% | K-562 leukemia 85.8% | MALME-3M melanoma 109% | MDA-MB-231 breast 90.8% | RXF 393 renal 109% | SF-268 CNS 98.1% | SF-295 CNS 93.3% | SF-539 CNS 102% | UACC-257 melanoma 81.2% | M14 melanoma 92.3%

Cc1cc2ccccc2c2cc3ccccc3cc12
inactive: NCI-H23 lung 94.9% | NCI-H226 lung 68.4% | NCI-H322M lung 85.9% | HOP-62 NSCLC 85.6% | NCI-H460 lung 89.2% | HOP-92 NSCLC 99% | A549/ATCC NSCLC 92.7% | 786-0 renal 110% | DU-145 prostate 107% | K-562 leukemia 95.4% | MALME-3M melanoma 86.9% | MDA-MB-231 breast 79.9% | RXF 393 renal 97.7% | SF-268 CNS 100% | SF-295 CNS 96.9% | SF-539 CNS 92.6% | UACC-257 melanoma 99.6% | M14 melanoma 85.1%

O=[N+]([O-])c1ccc(N2CCN=N2)cc1
inactive: NCI-H23 lung 99.6% | NCI-H226 lung 96% | NCI-H322M lung 88% | HOP-62 NSCLC 82.9% | NCI-H460 lung 98.9% | HOP-92 NSCLC 89% | A549/ATCC NSCLC 82.2% | 786-0 renal 84.8% | COLO 205 colon 92.7% | DU-145 prostate 88.2% | K-562 leukemia 63.6% | MALME-3M melanoma 106% | MDA-MB-231 breast 80.4% | RXF 393 renal 109% | SF-268 CNS 85.8% | SF-295 CNS 97.1% | SF-539 CNS 93.4% | UACC-257 melanoma 91.5% | M14 melanoma 82.7%

CCOC(=O)c1ccc(N2C(=O)C(Cl)(c3ccccc3)C2c2ccco2)cc1 (stereo not drawn)
inactive: NCI-H23 lung 70.4% | NCI-H226 lung 81.1% | NCI-H322M lung 83.8% | HOP-62 NSCLC 110% | NCI-H460 lung 84.2% | HOP-92 NSCLC 63.7% | A549/ATCC NSCLC 86.2% | 786-0 renal 80.9% | COLO 205 colon 96.7% | DU-145 prostate 65.4% | K-562 leukemia 31.1% | MALME-3M melanoma 86.7% | MDA-MB-231 breast 80% | RXF 393 renal 99.7% | SF-268 CNS 77.8% | SF-295 CNS 86.4% | SF-539 CNS 96.2% | UACC-257 melanoma 89.7% | M14 melanoma 98.7%

Cc1nc(Nc2ccc(Cl)cc2)c2cnn(-c3ccccc3)c2n1
inactive: NCI-H23 lung 97.3% | NCI-H226 lung 96.6% | NCI-H322M lung 104% | HOP-62 NSCLC 108% | NCI-H460 lung 103% | HOP-92 NSCLC 95.4% | A549/ATCC NSCLC 110% | 786-0 renal 103% | COLO 205 colon 102% | DU-145 prostate 107% | K-562 leukemia 113% | MALME-3M melanoma 90.3% | MDA-MB-231 breast 111% | RXF 393 renal 93.6% | SF-268 CNS 99.8% | SF-295 CNS 97.1% | SF-539 CNS 99.9% | UACC-257 melanoma 101% | M14 melanoma 100%
